An excerpt weighted towards active compounds, which were near 6.2% of everything screened.
Marburg entry inh = Marburg virus entry inhibition. actives 1.8% (n = 300,000). Potency, µM (highest dose often 37.8 µM), for inactives: at the highest dose activity change, negative = inhibition, hits mostly inhibitors. Marburg virus pseudotyped entry inhibition, cell reporter; calls by dose curve; tested in HEK293 cells; note: potency is the fitted concentration of half-maximal effect
FMDV antiviral = antivirals against foot and mouth disease virus. Potency, µM (highest dose often 57.9 µM), inactives show top-dose activity change, negative = inhibition, usual class: inhibitors. actives 1.2% (n = 410,000). FMDV antiviral cell-based qHTS; calls by dose curve; tested in HEK293T cells; note: read-out not given here; potency is the fitted concentration of half-maximal effect; nearly all actives have a fitted effect of over 45% in size
LASV entry inh = inhibitors of Lassa virus binding or cell entry; Lassa virus pseudotype entry inhibition, cell reporter; Potency, µM (titrated, usually from 37.9 µM), for the others: top-dose activity change, negative = inhibition, actives largely listed as inhibitors; actives 1.2% (n = 300,000); AID 540256; calls by dose curve; tested in HEK293 cells; note: potency is the fitted concentration of half-maximal effect; nearly all actives have a fitted effect of over 50% in size
HCMV inh = inhibitors of human cytomegalovirus; actives 4.5% (n = 410,000); HFF cells, HCMV-luciferase reporter, 72 h; active compounds read low; AID 1259415; activity change, negative = inhibition, % at 57.5 µM; in the data active = activity change below about -60%; inconclusive = no clear call, values can overlap the other calls; inactive = above about -39%
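Cell-based, HFFs, 1000 cells/well, 16 h 37C; cpds in DMSO + HCMV-luc, MOI 1 PFU/cell; 72 h 37C; OneGlo luminescence after 5 min RT; norm. to buffer vs Salinomycin 10uM.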
* hit, by the source's call; ? = inconclusive; . = no result shown; [ ] = dose if it differs, or a comment. % is set by controls: 0 for no effect and ±100 for the full control effect.

SMILES | Marburg entry inh | FMDV antiviral | LASV entry inh | HCMV inh
COc1ccc(C(=O)/C=C/c2ccccc2)c(O)c1 | . | -1% | . | -106*
C=CCN(CC=C)C(=O)c1ccc2nc(Cc3ccc(OC)c(OC)c3)oc2c1 | ? | -20% | ? | -62*
CN(CC(=O)Nc1ccc(Cl)c(C(F)(F)F)c1)C(=O)c1ccc(OCC2CCCO2)cc1 (stereo unspecified) | ? | ? | ? | -73*
CCO[C@H]1OC(C(=O)NCc2nc3ccccc3[nH]2)=C[C@@H](C)[C@@H]1CCCO | . | -12% | . | -62*
COc1ccc(-c2nc3ccc(Br)cn3c2CC(=O)N2CCCC2)cc1OC | . | -17% | . | -3
COc1ccc(CC(C)NCCc2ccc(OC)c(OC)c2)cc1 (stereo unspecified) | ? | -15% | ? | 7
CCOC(=O)N1CCN(S(=O)(=O)c2ccc(C(=O)NNc3nc4ccc(Cl)cc4s3)cc2)CC1 | 18µM* | ? | ? | .
CCOC(=O)C1(Cc2cccc(OC)c2)CCN(Cc2ccc(C)s2)CC1 | 5µM* | ? | 4.5µM* | -3
COc1ccc2[nH]c(C)c(CCNc3ccc(C(F)(F)F)cc3[N+](=O)[O-])c2c1 | 2.5µM* | ? | -2% | -20
Cc1cccc(-n2cc(-c3ccc([N+](=O)[O-])cc3)[nH]c2=S)c1 | 3% | 23% | ? | -10
CC(C)c1ccc(Oc2cccc3c2S(=O)(=O)N(C2CCCC2)CC(COCc2ccccc2)O3)cc1 (stereo unspecified) | . | 4% | . | -31
N#Cc1c(NC(=O)CSc2ccccn2)oc(-c2ccccc2)c1-c1ccccc1 | 1% | -10% | 0% | -19
CN(Cc1c(C(=O)N/N=C/c2ccccc2O)nnn1-c1nonc1N)C1CCCCC1 | . | -19% | . | -98*
Cc1ccc2c(=O)cc(C(=O)NC3CCS(=O)(=O)C3)oc2c1 (stereo unspecified) | . | -6% | . | -19
CCOc1ccc(/C=N/Nc2cc(N3CCOCC3)ncn2)c(O)c1 | . | ? | . | 24
C=CCN1C(=O)NC(c2ccccc2)(C(F)(F)F)S/C1=C(\C#N)c1nnc(N2CCOCC2)n1-c1ccccc1 (stereo unspecified) | -28% | 32µM* | -29% | -25
Cc1cccc(OCCN2CSC(=S)N(C)C2)c1 | -27% | -24% | -15% | -2
CC(C)CN(CC(C)C)CC(O)Cn1cc(/C=C/C(=O)c2ccccc2)c2ccccc21 (stereo unspecified) | 2%[46.1 µM] | -14% | ? | 23
Cc1cc(C)n2cc(CSc3nnnn3-c3ccccc3)nc2n1 | 1% | -18% | -3% | -71*
COc1ccc2oc3cc(C)[n+]([O-])c(-c4ccc(Br)cc4)c3c2c1 | -28% | 32µM* | ? | -84*
Cc1ccc(/C([O-])=C(/C(=S)NCc2ccc3c(c2)OCO3)[n+]2ccc(N(C)C)cc2)c(C)c1 | -3%[14.2 µM] | -13% | ? | -70*
CCn1nc(C)c(CNC(=O)c2cc(COc3ccc(F)cc3Cl)on2)c1C | . | ? | . | -85*
CCOC(=O)c1c(-c2ccccc2)csc1NC(=O)/C(C#N)=C/c1ccc(O)c(OC)c1 | 4% | ? | -11% | -65*
O[C@H]1CN(CC2CCCCC2)[C@@H](c2ccccc2)C[C@@H]1n1cc(C2CC2)nn1 | . | -23% | . | -22
Cc1cc(C(=O)OC(C)C(=O)Nc2nc(-c3ccccc3)cs2)c(C)o1 (stereo unspecified) | ? | . | 13µM* | -8
SMILES | Marburg entry inh | FMDV antiviral | LASV entry inh | HCMV inh
CCc1ccc(NC(=O)C2CCN(S(=O)(=O)c3ccc4c(c3)CC(C)N4C(C)=O)CC2)cc1 (stereo unspecified) | . | 16µM* | . | -93*
O=C(O)CSc1ncnc2sc3c(c12)CCC3 | 17% | -9% | 2% | -14
Cc1cccc(CN2C(=O)c3ccccc3S(=O)(=O)c3ccc(C(=O)N4CCCC4)cc32)c1 | -2%[46.1 µM] | -7% | ? | -18
CCc1c(C#N)c(SCCC(=O)Nc2ccc(F)cc2)nc2c1C(=O)CC(C)(C)C2 | ? | 28µM* | ? | -96*
O=C(CSc1nc2ccccc2[nH]1)c1ccc(Cl)s1 | 1% | 82% | 25% | -25
O=C(NCc1ccc(Cl)cc1)C(=O)NCC(c1cccs1)S(=O)(=O)c1cccs1 (stereo unspecified) | . | -18% | ? | 0
CC1(C)N=C(N)N=C(N)N1c1ccc(OCCCOc2ccccc2)c(Cl)c1 | . | ? | . | -100*
CC1C=CCC2C(=O)N(c3cccc(C(=O)NCc4ccccc4)c3)C(=O)C12 (stereo unspecified) | . | -26% | . | 32
COc1ccccc1Nc1ncc(C(=O)N2CCN(Cc3ccc(OC)c(OC)c3OC)CC2)c2ccccc12 | ? | -12% | 13µM* | 10
COC(=O)/C=C/C(=O)Nc1cccc(C(F)(F)F)c1 | ? | 0% | -10% | -74*
CCN(CC)C(=O)c1cccc(-c2csc(C(C)(O)c3ccc(F)c(F)c3)n2)c1 (stereo unspecified) | . | 25µM* | . | .
CS(=O)(=O)c1ccc(NC(=O)C2CCCN(C(=O)c3ccc(Cl)cc3)C2)cc1 (stereo unspecified) | . | -25% | . | 3
COc1cc(Cn2c3ccc(NC(=O)NCCc4ccccc4)cc3c(=O)n2C)ccc1F | . | 14% | . | -68*
COc1ccc(-c2ccc3oc(-c4ccc(OC)cc4)c(C#CCO)c3c2)cc1 | . | 8.9µM* | . | -92*
O=C(OCc1cccc(Cl)c1)c1cc(S(=O)(=O)N2CCCCC2)ccc1N1CCOCC1 | 11µM* | -27% | ? | -35
Cc1ccc(Oc2ccccc2NC(=O)CSCC(=O)Nc2cc(C)on2)cc1 | 13µM* | ? | ? | -75*
Cc1c(Cl)cccc1NC(=S)NCCc1ccc(Cl)cc1 | ? | 26% | ? | -86*
Cc1ccc(S(=O)(=O)Nc2ccc(OCC(=O)N3CCOCC3)cc2)c(C)c1NS(C)(=O)=O | 5%[46.1 µM] | 10% | -1%[46.1 µM] | 5
COCCNC(=O)C1CCCN(Cc2cccc(C#N)c2)CC1 (stereo unspecified) | . | -17% | . | -61*

Assay outcomes as filed in PubChem.
